About 7,900 targets were measured; listed, in parts, are those with a hit and a random draw of the rest. About 0.6% of all pairs of compound and target were hits. Unmarked numbers belong to inactive results.

Consider four targets from the supplement of paper PMC10849652.

What all share (test): log2 fold change, soluble protein after heating vs DMSO (PISA); higher = thermal stabilisation; K562 cells, 10 uM, 30 min; active = over 0.2 and 3.5 SD of the protein, either way, in both replicates (recomputed)
Compound in assay [1]: C#Cc1cccc(Nc2ncnc3cc(OCCOC)c(OCCOC)cc23)c1 [erlotinib]
Put shortly:
(§1)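 Values are thermal stability changes relative to control samples and are taken from duplicates. They are stated as log2 fold changes. Before quantification by TMTpro 16plex LC-MS/MS with equalised channel sums, K562 cells at 2×10^6 cells/mL were treated with 10 μM compound for 30 min, heated in aliquots for 3 min across 48°C-58°C, pooled, extracted in PBS with 0.5% NP-40 at 4°C, and centrifuged at 21,000xg for 90 min to give the soluble supernatant.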

Compound in assay [2]: C/C(=N\NC(=O)C1=CC(=CC=C1)S(=O)(=O)N2CCOCC2)/C3=C(C=CC(=C3)Cl)O
Put shortly: as §1

Compound in assay [3]: C1=CC(=C(C=C1Cl)C2=NC3=NC=CN=C3C(=N2)NC4=CC=NC=C4)F
Put shortly: as §1

Compound in assay [4]: C1=CC(=CC=C1C2=NC3=C(N2)C=C(C=C3)C(=O)N)OC4=CC=C(C=C4)Cl
Put shortly:
as §1

Compound in assay [5]: C1=CC2=C(C=CC(=C2)/C=C\3/C(=O)NC(=NCC4=CC=CS4)S3)N=C1
Put shortly:
as §1

Compound in assay [6]: C1=CC2=NC=CN=C2C=C1/C=C/3\C(=O)NC(=O)S3
Put shortly: as §1

Compound in assay [7]: C1=CC=C(C=C1)C2=NC(=C(N2)C3=CC=NC=C3)C4=CC(=C(C=C4)Cl)O
Put shortly:
as §1

Compound in assay [8]: C1=CC=C2C(=C1)C3=NNC4=CC=CC(=C43)C2=O
Put shortly:
as §1

Compound in assay [9]: C1CCN(C1)C(=O)NC2=CC=CC(=C2)NC3=NC=C(C(=N3)NCCC4=CN=CN4)Br
Put shortly:
as §1

Compound in assay [10]: C1CN(CCC1(CC2=CC=C(C=C2)Cl)N)C3=NC=NC4=C3C=CN4
Put shortly:
as §1

Compound in assay [11]: C1COCCN1CCN2C3=CC=CC=C3N=C2NC(=O)C4=CC(=CC=C4)[N+](=O)[O-] [IRAK-1-4 Inhibitor I]
Put shortly: as §1

Compound in assay [12]: C=CC(=O)N1CCC[C@@H](n2nc(-c3ccc(Oc4ccccc4)cc3)c3c(N)ncnc32)C1 [ibrutinib]
Put shortly: as §1

Compound in assay [13]: CC(=O)c1cnc2ccc(-c3cc(Cl)c(O)c(Cl)c3)nc2c1N[C@H]1CC[C@H](CN(C)C)CC1
Put shortly:
as §1

Compound in assay [14]: CC(C)(C)Cn1c(N)nc2ccc(-c3[nH]c(C(C)(C)C)nc3-c3ccc(F)cc3)nc21 [ralimetinib]
Put shortly: as §1

Compound in assay [15]: CC(C)(O)CC(=O)NCCn1ccc2ncnc(Nc3ccc(Oc4cccc(C(F)(F)F)c4)c(Cl)c3)c21
Put shortly: as §1

Compound in assay [16]: CC(C)C1=C2N=C(C=C(N2N=C1)NCC3=CC=CC=C3)NCCCCCCN
Put shortly:
as §1

Compound in assay [17]: CC(C)C[C@@H](C=O)NC(=O)[C@H](CC(C)C)NC(=O)[C@H](CC(C)C)NC(=O)OCc1ccccc1
Put shortly: as §1

Compound in assay [18]: CC(C)N(C[C@H]1O[C@@H](n2cnc3c(N)ncnc32)[C@H](O)[C@@H]1O)[C@H]1C[C@@H](CCc2nc3cc(C(C)(C)C)ccc3[nH]2)C1 [pinometostat]
Put shortly: as §1

Compound in assay [19]: CC1=C(C(CC(=O)N1)C2=CC=C(C=C2)C(F)(F)F)C(=O)NC3=C(C=C4C(=C3)C=NN4)F
Put shortly:
as §1

Compound in assay [20]: CC1=C(C2=C(C=C1)C(=O)C3=CC=CC=C3N2CCCN)C
Put shortly: as §1

Sequence of UniProt Q9Y2W1 (Q9Y2W1 whole entry, looked up): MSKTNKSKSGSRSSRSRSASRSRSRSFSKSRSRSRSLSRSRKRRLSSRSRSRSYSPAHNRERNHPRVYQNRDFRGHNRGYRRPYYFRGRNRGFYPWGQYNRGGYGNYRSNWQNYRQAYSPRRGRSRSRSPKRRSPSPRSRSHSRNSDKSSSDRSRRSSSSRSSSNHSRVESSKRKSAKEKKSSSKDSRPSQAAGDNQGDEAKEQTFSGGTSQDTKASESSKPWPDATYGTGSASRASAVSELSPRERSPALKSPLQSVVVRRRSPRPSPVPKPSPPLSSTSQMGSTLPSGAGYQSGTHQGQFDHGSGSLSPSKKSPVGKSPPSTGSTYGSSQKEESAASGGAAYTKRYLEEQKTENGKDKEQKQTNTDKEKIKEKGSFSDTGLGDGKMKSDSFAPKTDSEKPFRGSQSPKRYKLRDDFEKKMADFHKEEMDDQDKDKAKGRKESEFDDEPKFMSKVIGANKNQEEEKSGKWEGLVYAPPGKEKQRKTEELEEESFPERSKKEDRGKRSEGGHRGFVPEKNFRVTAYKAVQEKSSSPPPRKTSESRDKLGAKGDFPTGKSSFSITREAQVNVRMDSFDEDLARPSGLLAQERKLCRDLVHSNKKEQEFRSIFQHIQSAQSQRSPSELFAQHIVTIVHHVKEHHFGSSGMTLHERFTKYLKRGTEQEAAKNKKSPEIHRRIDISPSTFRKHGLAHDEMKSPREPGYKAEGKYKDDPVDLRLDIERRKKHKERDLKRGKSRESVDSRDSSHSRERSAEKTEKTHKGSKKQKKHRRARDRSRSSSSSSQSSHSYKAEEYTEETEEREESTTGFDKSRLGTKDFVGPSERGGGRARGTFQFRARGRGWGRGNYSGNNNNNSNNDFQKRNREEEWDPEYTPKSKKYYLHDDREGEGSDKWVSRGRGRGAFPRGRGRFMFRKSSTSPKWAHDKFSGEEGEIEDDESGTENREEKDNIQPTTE
Sequence of UniProt Q66K14 (Q66K14 whole entry, looked up): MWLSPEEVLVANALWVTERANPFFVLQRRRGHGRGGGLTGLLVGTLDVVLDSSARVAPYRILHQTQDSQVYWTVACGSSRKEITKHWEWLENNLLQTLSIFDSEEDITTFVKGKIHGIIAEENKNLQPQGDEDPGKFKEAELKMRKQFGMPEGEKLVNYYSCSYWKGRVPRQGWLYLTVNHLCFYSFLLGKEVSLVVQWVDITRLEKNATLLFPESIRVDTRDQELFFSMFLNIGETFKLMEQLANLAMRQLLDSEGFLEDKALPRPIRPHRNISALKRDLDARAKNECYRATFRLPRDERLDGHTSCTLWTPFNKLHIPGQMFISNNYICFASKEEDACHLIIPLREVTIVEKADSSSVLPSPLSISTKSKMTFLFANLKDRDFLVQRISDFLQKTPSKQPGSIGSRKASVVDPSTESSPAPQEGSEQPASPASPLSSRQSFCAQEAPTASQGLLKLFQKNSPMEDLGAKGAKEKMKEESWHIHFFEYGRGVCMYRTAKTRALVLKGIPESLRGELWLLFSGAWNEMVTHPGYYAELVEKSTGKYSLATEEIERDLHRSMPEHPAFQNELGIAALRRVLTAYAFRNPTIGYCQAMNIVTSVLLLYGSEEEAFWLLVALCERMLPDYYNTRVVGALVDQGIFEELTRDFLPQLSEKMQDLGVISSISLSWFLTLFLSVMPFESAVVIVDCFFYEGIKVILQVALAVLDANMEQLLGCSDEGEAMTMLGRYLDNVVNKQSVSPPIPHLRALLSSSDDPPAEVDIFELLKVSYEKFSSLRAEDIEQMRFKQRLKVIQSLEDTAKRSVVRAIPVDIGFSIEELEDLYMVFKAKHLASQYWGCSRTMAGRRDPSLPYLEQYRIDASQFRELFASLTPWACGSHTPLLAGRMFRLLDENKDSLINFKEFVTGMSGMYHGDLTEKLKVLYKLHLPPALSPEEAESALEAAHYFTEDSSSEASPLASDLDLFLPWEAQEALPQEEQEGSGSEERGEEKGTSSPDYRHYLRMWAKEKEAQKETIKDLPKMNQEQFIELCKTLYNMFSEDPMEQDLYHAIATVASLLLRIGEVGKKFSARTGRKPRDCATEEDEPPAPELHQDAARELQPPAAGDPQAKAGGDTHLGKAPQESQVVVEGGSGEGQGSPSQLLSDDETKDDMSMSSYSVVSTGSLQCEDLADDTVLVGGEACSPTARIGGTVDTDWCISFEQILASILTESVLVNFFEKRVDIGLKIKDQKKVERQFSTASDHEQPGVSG
Sequence of UniProt Q8IWA5 (Q8IWA5 whole entry, looked up): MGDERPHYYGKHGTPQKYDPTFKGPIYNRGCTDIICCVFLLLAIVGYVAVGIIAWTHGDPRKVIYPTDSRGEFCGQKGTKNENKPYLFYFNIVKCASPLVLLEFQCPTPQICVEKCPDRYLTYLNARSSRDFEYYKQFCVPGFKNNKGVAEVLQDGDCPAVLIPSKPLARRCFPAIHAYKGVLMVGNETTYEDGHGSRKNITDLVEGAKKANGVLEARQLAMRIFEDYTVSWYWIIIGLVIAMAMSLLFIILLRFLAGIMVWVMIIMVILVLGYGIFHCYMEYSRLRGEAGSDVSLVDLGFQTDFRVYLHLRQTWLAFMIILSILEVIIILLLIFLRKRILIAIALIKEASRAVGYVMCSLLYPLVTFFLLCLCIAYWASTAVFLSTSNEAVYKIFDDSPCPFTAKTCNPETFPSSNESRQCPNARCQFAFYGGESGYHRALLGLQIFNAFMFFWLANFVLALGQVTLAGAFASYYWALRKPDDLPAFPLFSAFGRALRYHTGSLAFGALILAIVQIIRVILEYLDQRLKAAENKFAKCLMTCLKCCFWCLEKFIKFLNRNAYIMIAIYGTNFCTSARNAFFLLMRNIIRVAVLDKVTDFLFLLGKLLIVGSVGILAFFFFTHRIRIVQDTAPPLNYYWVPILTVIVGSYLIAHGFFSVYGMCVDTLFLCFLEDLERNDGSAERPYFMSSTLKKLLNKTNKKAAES
Sequence of UniProt Q86UE8 (Q86UE8 whole entry, looked up): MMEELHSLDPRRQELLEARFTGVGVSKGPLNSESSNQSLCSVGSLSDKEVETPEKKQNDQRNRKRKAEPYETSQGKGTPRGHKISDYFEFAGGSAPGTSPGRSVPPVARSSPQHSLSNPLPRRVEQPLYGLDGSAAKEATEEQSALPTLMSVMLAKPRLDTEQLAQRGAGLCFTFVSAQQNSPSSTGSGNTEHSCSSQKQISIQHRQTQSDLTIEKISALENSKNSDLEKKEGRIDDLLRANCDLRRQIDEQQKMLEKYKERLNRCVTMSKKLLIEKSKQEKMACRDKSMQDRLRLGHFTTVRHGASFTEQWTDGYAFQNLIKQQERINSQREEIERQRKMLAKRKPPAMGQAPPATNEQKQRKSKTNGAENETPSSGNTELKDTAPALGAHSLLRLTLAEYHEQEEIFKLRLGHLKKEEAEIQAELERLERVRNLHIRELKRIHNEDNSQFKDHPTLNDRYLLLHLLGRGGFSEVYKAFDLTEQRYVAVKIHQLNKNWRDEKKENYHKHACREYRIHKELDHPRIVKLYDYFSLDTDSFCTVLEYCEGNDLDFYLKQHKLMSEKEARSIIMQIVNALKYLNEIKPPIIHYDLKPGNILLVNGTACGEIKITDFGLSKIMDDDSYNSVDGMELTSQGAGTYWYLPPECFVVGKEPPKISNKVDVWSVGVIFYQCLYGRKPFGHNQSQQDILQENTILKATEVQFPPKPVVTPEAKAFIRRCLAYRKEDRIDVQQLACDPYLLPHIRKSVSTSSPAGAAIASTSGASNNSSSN

For TLK2 isoform 2 (UniProt Q86UE8), the log2 fold change in [1] was 0; in assay [2] it was 0.008; in [3], 0.04; in assay [4] it was 0.074; in [5] it was -0.041; in assay [6] it was -0.016. Further, the log2 fold change in [7] was 0.064; in assay [8], 0; in assay [9], 0.017; in assay [10], -0.048; in assay [11], 0.035; in assay [12], -0.011. Further, the log2 fold change is -0.144 in assay [13]; -0.003 in [14]; -0.077 in assay [15]; 0.011 in assay [16]; 0.025 in assay [17]; -0.004 in [18]. Besides, the log2 fold change in assay [19] is -0.015; in [20], 0.282 (active).

As for THRAP3 (UniProt Q9Y2W1), the log2 fold change in assay [1] was 0.081; in assay [2], 0.023; in [3], -0.071; in [4], 0.067; in assay [5] it was -0.094; in assay [6], -0.002. The log2 fold change in assay [7] was -0.097; in assay [8], -0.171; in assay [9], 0.038; in assay [10], -0.09; in assay [11], -0.116; in assay [12], 0.01. Moreover, the log2 fold change in [13] is -0.581 (active); in [14], -0.026; in [15], -0.032; in [16], -0.12; in assay [17], 0.075; in assay [18], 0.057. Also, the log2 fold change in assay [19] was 0.066; in assay [20] it was -0.018.

As for TBC1D9B (UniProt Q66K14), the log2 fold change is 0.07 in [1]; 0.001 in assay [2]; -0.087 in assay [3]; 0.072 in assay [4]; 0.151 in assay [5]; -0.092 in assay [6]. Further, the log2 fold change in assay [7] was -0.011; in [8] it was 0.021; in assay [9], -0.055; in assay [10], -0.058; in [11], 0.038; in [12], 0.079. The log2 fold change in assay [13] was -0.075; in assay [14], 0.071; in assay [15], 0.103; in assay [16], -0.133; in [17], 0.032; in [18], 0.051. Moreover, the values for the log2 fold change in [19] and in assay [20] were 0.02 and -0.042, respectively.

On to SLC44A2 isoform 2 (UniProt Q8IWA5), for which the log2 fold change in [1] is 0.059; in assay [2] it was 0.028; in assay [3], -0.059; in [4], -0.054; in [5], 0.019; in assay [6], -0.096. In addition, the log2 fold change is 0.073 in [7]; -0.065 in [8]; -0.105 in [9]; 0.01 in assay [10]; 0.092 in [11]; 0.055 in assay [12]. Further, the log2 fold change in [13] is 0.034; in [14] it was -0.128; in assay [15], -0.006; in assay [16], 0.296 (active); in assay [17], -0.047; in assay [18] it was 0.056. Also, the log2 fold change in assay [19] was -0.078; in assay [20], 0.034.
